From PubChem BioAssay (NCATS)
“And” between values parts separate entries of the source, which are not always exact repeats. Identical values can stand only once. Results filed as inconclusive are left out. The source made the active and inactive calls. Unless noted, calls follow the shape of the dose curve; as a rule, active = well fitted cell-killing curve with a large enough effect; inconclusive = small, poorly fitted or top-dose-only effect; inactive = flat fitted curve, though single readings scatter.

Tests used:
[1] = Cell Viability - LYMP2-008 (AID 980); also: % is scaled to controls: 0 for no effect and ±100 for the full control effect; nearly all actives have a fitted effect of over 60% in size
How it was run: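 Acute cytotoxicity is scored as concentration-dependent loss of cellular ATP in a human lymphoblastoid line after 24 hr treatment at 37 C. ATP is quantified by luciferase luminescence.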

[2] = Cell Viability - LYMP2-010 (AID 981);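 also: cells exposed to compound for 24 hours at 37 °C; % is scaled to controls: 0 for no effect and ±100 for the full control effect; nearly all actives have a fitted effect of over 55% in size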
How it was run: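 Acute toxicity is scored as a concentration-dependent loss of cellular ATP in human lymphoblastoid cells after 24 hr compound exposure in complete medium. Tetraoctylammonium bromide is the positive control.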

[3] = Cell Viability - LYMP2-014 (AID 983);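 also: series mostly up to about 92 µM; plate controls were DMSO only for no effect and 92 µM tetraoctylammonium bromide for full effect; nearly all actives have a fitted effect of over 50% in size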
How it was run: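 Decrease in intracellular ATP after 24 hr treatment at 37 C, measured by luciferase luminescence, indicated cytotoxicity. Concentration-response data were fitted with the standard Hill equation to give AC50.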

[4] = Cell Viability - LYMP2-016 (AID 984);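 also: cells exposed to compound for 24 hours at 37 °C; % is scaled to controls: 0 for no effect and ±100 for the full control effect; nearly all actives have a fitted effect of over 55% in size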
How it was run: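 Human lymphoblastoid LYMP2-016 cells, 2500 per well, treated with compounds for 24 h at 37 C. Viability read as intracellular ATP by CellTiter-Glo luminescence after 30 min at room temperature; AC50 from Hill fits of concentration-response.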

[5] = Cell Viability - LYMP2-018 (AID 985);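 also: compound exposure lasted 24 hr at 37 °C; plate controls were DMSO only for no effect and tetraoctylammonium bromide at 92 µM for full effect; nearly all actives have a fitted effect of over 50% in size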
How it was run: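 Acute cytotoxicity is scored as a concentration-dependent drop in intracellular ATP after 24 hr exposure of the lymphoblastoid line in complete culture medium, measured by luciferase luminescence. Potency is expressed as AC50 from Hill modelling.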

[6] = Cell Viability - LYMP2-020 (AID 986);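 also: series mostly up to about 92 µM; plate controls were DMSO only for no effect and tetraoctylammonium bromide at 92 µM for full effect; nearly all actives have a fitted effect of over 55% in size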
How it was run: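 Acute cytotoxicity in a human lymphoblastoid line is scored as a concentration-dependent fall in cellular ATP after 24 hr at 37 C in complete medium. The positive control is tetraoctylammonium bromide, and potency is given as Hill-fit AC50.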

[7] = Cell Viability - LYMP2-022 (AID 987);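 also: 0% = DMSO alone and full effect = tetraoctylammonium bromide at 92 µM; nearly all actives have a fitted effect of over 55% in size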
How it was run: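 Acute toxicity in a human lymphoblastoid line is scored as decreased intracellular ATP after 24 hr compound treatment at 37 C. ATP is measured by CellTiter-Glo luminescence; curves are fitted with the Hill equation to give AC50.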

[8] = Cell Viability - LYMP2-024 (AID 988);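 also: cells exposed to compound for 24 hr at 37 °C; plate controls were DMSO only for no effect and 92 µM tetraoctylammonium bromide for full effect; nearly all actives have a fitted effect of over 60% in size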
How it was run: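 Acute toxicity is measured as concentration-dependent loss of intracellular ATP in a human lymphoblastoid line treated 24 hours at 37 C. Luciferase luminescence quantifies ATP; AC50 values come from standard Hill-equation modelling.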

[9] = Cell Viability - LYMP2-026 (AID 989); also: % is scaled to controls: 0 for no effect and ±100 for the full control effect; nearly all actives have a fitted effect of over 50% in size
How it was run: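 Concentration-dependent loss of intracellular ATP in human lymphoblastoid cells after 24 hr at 37 C, quantified by luciferase luminescence. AC50 derived from standard Hill equation.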

[10] = Cell Viability - LYMP1-002 - Assay at 24 hr (AID 993); also: % is scaled to controls: 0 for no effect and ±100 for the full control effect
How it was run: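 qHTS, LYMP1-002 lymphoblastoid, 24 h cpd, 37 C, CellTiter-Glo ATP luminescence; AC50 via Hill eq.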

[11] = Cell Viability - LYMP1-002 - Assay at 40 hr (AID 994);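 also: 0% = DMSO only and full inhibition = 92 µM tetraoctylammonium bromide; nearly all actives have a fitted effect of over 60% in size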
How it was run: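 Viability in the human lymphoblastoid line was measured as intracellular ATP via CellTiter-Glo after 40 hr compound exposure. Tetraoctylammonium bromide served as positive control.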

[12] = qHTS Assay for Identification of Small Molecule Inducers of Hypoxia Response (AID 2120; active = well fitted curve in the direction sought with a large enough effect in the signal ratio, with a control signal flat, not every such curve was filed as active; the % refers to the signal ratio; also: 0% is about no effect)
How it was run: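 Induction of beta-lactamase reporter activity was measured in CellSensor HRE-bla ME-180 cells after 17 h compound treatment at 37 degrees C, using CCF4 substrate and the 460nm/530nm emission ratio to derive AC50 values.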

[13] = target: Estrogen receptor (Homo sapiens) (UniProt P03372); experiment: qHTS assay for small molecule antagonists of estrogen receptor alpha signaling (AID 588513; active = well fitted curve in the direction sought with a large enough effect in the signal ratio, with a control signal flat, not every such curve was filed as active; the % refers to the signal ratio; also: % is scaled to controls: 0 for no effect and ±100 for the full control effect)
How it was run: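 ER-alpha-UAS-bla GripTite HEK 293 cells in 2% charcoal/dextran-treated FBS medium; compounds titrated (1:2, duplicate), then stimulated with 0.5 nM 17-beta-estradiol for 18 h at 37C. CCF4 beta-lactamase fluorescence; Hill-fit IC50 and efficacy.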

[14] = target: Estrogen receptor (Homo sapiens) (UniProt P03372); experiment: qHTS assay for small molecule agonists of estrogen receptor alpha signaling (AID 588514; calls by dose curve;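 also: 0% = vehicle only and 100% = reference agonist; nearly all actives have a fitted effect of over 70% in size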)
How it was run: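 Reporter-gene assay. […] controls beta-lactamase in HEK 293 GripTite cells; after 18 hrs with compound, CCF4 substrate is added for 2 hrs and fluorescence is read.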

[15] = target: Bile acid receptor (Homo sapiens) (UniProt Q96RI1); experiment: qHTS assay for small molecule antagonists of farnesoid X receptor signaling (AID 588526; calls by dose curve; also: % is scaled to controls: 0 for no effect and ±100 for the full control effect)
How it was run: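 Beta-lactamase reporter antagonist mode: HEK293T FXR-UAS-bla cells, titrated compound, CDCA stimulation, 16 h 37 C, CCF4 dye 2 h RT. Data normalized to CDCA 50 uM and DMSO; Hill-fit IC50.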

[16] = target: Bile acid receptor (Homo sapiens) (UniProt Q96RI1); experiment: qHTS assay for small molecule agonists of farnesoid X receptor signaling (AID 588527; calls by dose curve;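 also: series mostly up to about 77 µM; 0% = vehicle basal and 100% = reference agonist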); settings: HEK293T FXR-UAS-bla, beta-lactamase ratio, 16 h; stronger effect = higher value
How it was run: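 Read-out: beta-lactamase reporter fluorescence with CCF4 substrate in GeneBLAzer FXR-UAS-bla HEK293T cells, after 16 h compound exposure at 37 C. Response scaled between DMSO basal (0%) and chenodeoxycholic acid at 100 uM (100%).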

[17] = target: Peroxisome proliferator-activated receptor delta (Homo sapiens) (UniProt Q03181); experiment: qHTS assay for small molecule agonists of peroxisome proliferator-activated receptor delta signaling (AID 588534; calls by dose curve;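 also: 0% = DMSO basal wells and 100% = positive control agonist at 10 µM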)
How it was run: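 Reporter cells were plated and held 5 hrs at 37 C before compounds were added. After 18 hrs at 37 C, CCF4 dye was loaded for 2 hrs at RT and fluorescence measured.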

[18] = qHTS assay for small molecule antagonists of peroxisome proliferator-activated receptor delta signaling (AID 588535; active = well fitted inhibition curve with a large enough effect in the signal ratio, with a control signal flat, not every such curve was filed as active; the % refers to the signal ratio;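 as to max response: cells co-treated with a PPAR-delta agonist as stimulator during compound exposure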); settings: HEK293T PPARd-UAS-bla, beta-lactamase FRET ratio, 18 h; 460 nm channel
How it was run: (§1)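 Cell-based beta-lactamase assay in antagonist mode: 4000 HEK293T PPAR-delta-UAS-bla cells per well, 5 hr preincubation then 18 hr compound incubation at 37 C. IC50 obtained by Hill equation fitting.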

[19] = target: Peroxisome proliferator-activated receptor delta (Homo sapiens) (UniProt Q03181); experiment: as above
How it was run: as §1

[20] = target: Peroxisome proliferator-activated receptor gamma (Homo sapiens) (UniProt P37231); experiment: qHTS assay for small molecule agonists of peroxisome proliferator-activated receptor gamma signaling (AID 588536; active = well fitted curve in the direction sought with a large enough effect in the signal ratio, with a control signal flat, not every such curve was filed as active; the % refers to the signal ratio;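 also: 0% = DMSO basal wells and 100% = rosiglitazone at 2 µM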)
How it was run: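 Test agents, titrated, stimulated HEK293 UAS-bla cells overnight (16 h, 37 C). Substrate CCF4 was then added for two hours at room temperature before fluorescence reading.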

[21] = qHTS assay for small molecule agonists of retinoid X receptor alpha signaling (AID 588544; calls by dose curve;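 as to activation: 0% = DMSO basal wells and 100% = reference agonist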); settings: HEK293T RXRa-UAS-bla, beta-lactamase reporter, 18 h; 530 nm emission
[22] = target: Retinoic acid receptor RXR-alpha (Homo sapiens) (UniProt P19793); experiment: as above
[23] = target: Thyroid hormone receptor beta (Homo sapiens) (UniProt P10828); experiment: qHTS assay for small molecule agonists of thyroid hormone receptor beta signaling (AID 588545; calls by dose curve)
How it was run: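 Agonist activity was read as beta-lactamase CCF4 fluorescence (405 ex, 460/530 em), scaled between DMSO (0%) and 10 nM T3 (100%), then Hill-fitted for EC50 and efficacy. HEK 293 TR-UAS-bla cells in 2% charcoal/dextran FBS medium were exposed 18 h at 37 C.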

[24] = qHTS assay for small molecule antagonists of retinoid X receptor alpha signaling (AID 588546); settings: HEK293T RXRa-UAS-bla, beta-lactamase ratio, antagonist mode; measured here: W530 green channel, cytotoxicity proxy;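 also: cells stimulated with 9-cis-retinoic acid as agonist; % is scaled to controls: 0 for no effect and ±100 for the full control effect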
How it was run: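 Beta-lactamase reporter inhibition, read as CCF4 fluorescence ratio (ex 405, em 460/530 nm) after 2 h at RT. HEK293T UAS-bla cells, 2500/well, were stimulated with 9-cis-RA at 500 or 100 nM final alongside test compound for 18 h at 37 C.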

Chain of Estrogen receptor (Homo sapiens) (P03372 whole entry, looked up): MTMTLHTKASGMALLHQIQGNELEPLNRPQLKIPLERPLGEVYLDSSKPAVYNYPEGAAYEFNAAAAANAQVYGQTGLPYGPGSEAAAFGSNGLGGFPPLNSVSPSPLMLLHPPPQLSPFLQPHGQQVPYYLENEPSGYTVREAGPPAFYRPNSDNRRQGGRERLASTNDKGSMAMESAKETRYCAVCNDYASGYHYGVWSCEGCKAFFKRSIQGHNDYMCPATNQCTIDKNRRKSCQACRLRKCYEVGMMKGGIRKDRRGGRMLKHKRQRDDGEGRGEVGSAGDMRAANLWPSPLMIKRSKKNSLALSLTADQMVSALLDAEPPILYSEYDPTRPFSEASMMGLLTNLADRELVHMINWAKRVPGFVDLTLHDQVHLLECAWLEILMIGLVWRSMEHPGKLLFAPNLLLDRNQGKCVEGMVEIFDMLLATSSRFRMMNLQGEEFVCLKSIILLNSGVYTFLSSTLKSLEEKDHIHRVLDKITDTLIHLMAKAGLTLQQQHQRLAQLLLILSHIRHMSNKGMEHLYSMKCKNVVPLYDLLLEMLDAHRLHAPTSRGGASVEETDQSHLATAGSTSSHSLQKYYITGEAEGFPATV
Chain of Bile acid receptor (Homo sapiens) (Q96RI1 whole entry, looked up): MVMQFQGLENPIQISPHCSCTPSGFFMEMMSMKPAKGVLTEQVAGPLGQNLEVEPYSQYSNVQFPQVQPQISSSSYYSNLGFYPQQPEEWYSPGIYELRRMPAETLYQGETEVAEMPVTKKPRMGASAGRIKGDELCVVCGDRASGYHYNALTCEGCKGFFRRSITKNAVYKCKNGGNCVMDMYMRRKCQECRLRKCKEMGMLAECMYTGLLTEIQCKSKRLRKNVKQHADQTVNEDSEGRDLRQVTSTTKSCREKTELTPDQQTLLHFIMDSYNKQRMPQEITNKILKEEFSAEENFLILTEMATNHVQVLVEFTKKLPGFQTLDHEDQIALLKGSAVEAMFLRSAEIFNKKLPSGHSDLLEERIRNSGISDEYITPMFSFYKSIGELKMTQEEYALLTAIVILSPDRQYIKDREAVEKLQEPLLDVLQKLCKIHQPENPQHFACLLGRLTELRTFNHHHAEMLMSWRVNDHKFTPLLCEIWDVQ
Chain of Peroxisome proliferator-activated receptor delta (Homo sapiens) (Q03181 whole entry, looked up): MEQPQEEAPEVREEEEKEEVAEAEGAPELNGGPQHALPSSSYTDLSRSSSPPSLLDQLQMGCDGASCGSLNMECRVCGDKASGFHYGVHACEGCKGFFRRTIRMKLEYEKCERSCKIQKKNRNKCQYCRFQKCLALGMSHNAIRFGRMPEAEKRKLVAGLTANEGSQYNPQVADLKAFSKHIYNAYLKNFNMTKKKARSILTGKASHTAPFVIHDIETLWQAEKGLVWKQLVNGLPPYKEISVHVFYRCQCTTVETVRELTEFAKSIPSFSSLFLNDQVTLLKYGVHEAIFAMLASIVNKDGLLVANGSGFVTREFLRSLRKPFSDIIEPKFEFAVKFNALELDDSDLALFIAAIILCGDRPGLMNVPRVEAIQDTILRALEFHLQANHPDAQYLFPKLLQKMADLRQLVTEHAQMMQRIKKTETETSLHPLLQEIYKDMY
Chain of Thyroid hormone receptor beta (Homo sapiens) (P10828 whole entry, looked up): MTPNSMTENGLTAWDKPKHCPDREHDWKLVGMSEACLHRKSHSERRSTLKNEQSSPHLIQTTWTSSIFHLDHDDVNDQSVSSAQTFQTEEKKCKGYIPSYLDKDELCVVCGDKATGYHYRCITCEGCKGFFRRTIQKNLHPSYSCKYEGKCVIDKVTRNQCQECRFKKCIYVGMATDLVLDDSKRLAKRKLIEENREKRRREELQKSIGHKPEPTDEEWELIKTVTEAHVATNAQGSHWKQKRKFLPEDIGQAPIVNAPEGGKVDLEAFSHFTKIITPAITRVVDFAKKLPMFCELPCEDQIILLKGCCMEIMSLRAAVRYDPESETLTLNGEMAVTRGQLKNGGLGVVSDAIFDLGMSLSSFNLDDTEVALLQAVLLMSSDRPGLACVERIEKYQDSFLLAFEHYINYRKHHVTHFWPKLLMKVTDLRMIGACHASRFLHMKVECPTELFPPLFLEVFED
Chain of Retinoic acid receptor RXR-alpha (Homo sapiens) (P19793 whole entry, looked up): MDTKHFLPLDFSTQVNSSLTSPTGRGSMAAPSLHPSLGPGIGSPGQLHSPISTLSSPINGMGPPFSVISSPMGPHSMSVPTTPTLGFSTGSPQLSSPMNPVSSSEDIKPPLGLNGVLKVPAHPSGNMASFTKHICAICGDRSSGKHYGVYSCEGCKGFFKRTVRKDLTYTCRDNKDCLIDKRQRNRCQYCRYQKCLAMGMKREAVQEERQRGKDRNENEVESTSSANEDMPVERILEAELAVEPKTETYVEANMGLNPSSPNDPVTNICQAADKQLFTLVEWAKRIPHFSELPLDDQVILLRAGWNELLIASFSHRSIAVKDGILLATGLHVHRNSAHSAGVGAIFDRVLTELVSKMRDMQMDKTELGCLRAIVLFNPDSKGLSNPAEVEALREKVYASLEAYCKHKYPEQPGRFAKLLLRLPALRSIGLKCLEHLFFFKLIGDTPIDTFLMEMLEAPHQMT
Chain of Peroxisome proliferator-activated receptor gamma (Homo sapiens) (P37231 whole entry, looked up): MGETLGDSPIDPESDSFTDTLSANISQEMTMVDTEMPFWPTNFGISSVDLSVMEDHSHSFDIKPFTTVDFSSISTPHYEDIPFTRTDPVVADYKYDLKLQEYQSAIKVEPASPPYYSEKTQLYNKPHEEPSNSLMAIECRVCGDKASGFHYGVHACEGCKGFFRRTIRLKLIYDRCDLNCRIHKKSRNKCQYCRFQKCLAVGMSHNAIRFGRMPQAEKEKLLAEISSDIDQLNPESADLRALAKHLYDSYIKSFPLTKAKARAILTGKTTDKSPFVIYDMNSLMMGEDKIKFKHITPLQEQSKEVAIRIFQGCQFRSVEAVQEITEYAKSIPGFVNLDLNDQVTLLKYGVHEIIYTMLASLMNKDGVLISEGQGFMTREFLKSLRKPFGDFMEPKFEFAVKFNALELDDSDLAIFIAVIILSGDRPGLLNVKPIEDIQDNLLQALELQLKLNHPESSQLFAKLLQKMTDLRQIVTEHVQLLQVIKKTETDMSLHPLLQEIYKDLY

CCCOC(=O)c1ccccc1C(=O)OCCC
8.06% and -8.01%: max response [21]
2.17%: max response [18]
3.93% and -2.34%: max response [24]
inactive: Potency [1] | Potency [2] | Potency [3] | Potency [4] | Potency [5] | Potency [6] | Potency [7] | Potency [8] | Potency [9] | Potency [10] | Potency [11] | outcome [12] | Potency [13] | Potency [14] | outcome [15] | activation [16] -0.825% and -0.41% | outcome [17] | Potency [19] | outcome [20] | Potency [22] | outcome [23]
